Sampled rows, rich in hits. Any-hit rate of the full collection: about 1.7%.
Fam108B inh: counter-screen for RBBP9 inhibitors: inhibitors of mouse Fam108B. 0.33% of 300,000 active. recombinant Fam108B, FP-Rh probe fluorescence polarization. inhibition, % at 9.51 µM;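 active = inhibition above the screen mean inhibition plus 3 SD, computed separately per campaign, cut at about 18% in these data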;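 also: inhibitors lower polarization as less probe binds the enzyme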
PME-1 primary: PME-1 (human) inhibition; Q9Y570; recombinant PME-1, FP-Rh probe fluorescence polarization; inhibition, % at 5.9 µM; 0.53% of 320,000 active;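 active = inhibition above the campaign mean of all compounds plus 3 SD, cut at about 26% in these data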;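 also: competitive labeling of PME-1 active site by serine hydrolase directed probe; 0% = PME-1 with DMSO and 100% = wells lacking PME-1 enzyme; inhibitors block probe labeling so polarization falls and inhibition rises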
GSTO1 counter: counter-screen for RBBP9 inhibitors: inhibitors of human GSTO1. P78417. recombinant GSTO1, activity-based probe fluorescence polarization. inhibition, % at 5.96 µM. 1.1% of 300,000 active. AID 1974;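 active = inhibition above the campaign mean inhibition plus 3 SD, cut at about 35% in these data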;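 also: 0% = GSTO1-1 with DMSO and 100% = wells lacking GSTO1-1 enzyme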
Target sequence (P78417 whole entry, looked up): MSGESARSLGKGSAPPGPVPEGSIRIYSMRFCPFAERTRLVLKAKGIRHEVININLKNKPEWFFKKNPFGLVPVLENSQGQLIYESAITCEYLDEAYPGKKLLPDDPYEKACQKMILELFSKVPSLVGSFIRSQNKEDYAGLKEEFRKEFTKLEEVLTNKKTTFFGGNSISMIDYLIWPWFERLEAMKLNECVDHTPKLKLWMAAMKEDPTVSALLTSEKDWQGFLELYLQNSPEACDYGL
LYPLA1 inh: counter-screen for PME1 inhibitors: inhibitors of human LYPLA1. inhibition, % at 5.9 µM. O75608. recombinant LYPLA1, FP-Rh probe fluorescence polarization. AID 2174. 0.16% of 320,000 active;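 active = inhibition above the mean of all tested compounds plus 3 SD, set per campaign, cut at about 14% in these data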;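 also: inhibitors block serine hydrolase probe labeling of LYPLA1 so polarization falls; 0% = enzyme with DMSO and 100% = wells lacking LYPLA1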
Target sequence (O75608 whole entry, looked up): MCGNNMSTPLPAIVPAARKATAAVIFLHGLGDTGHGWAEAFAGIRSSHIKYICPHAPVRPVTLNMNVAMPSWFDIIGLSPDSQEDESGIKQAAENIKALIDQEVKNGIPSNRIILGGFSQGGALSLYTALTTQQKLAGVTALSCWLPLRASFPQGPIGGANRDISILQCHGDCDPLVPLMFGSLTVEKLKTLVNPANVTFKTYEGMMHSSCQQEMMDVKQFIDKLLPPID
LYPLA2 counter: blocks human lysophospholipase 2, a PME1 counter-screen. O95372. recombinant LYPLA2, FP-Rh probe fluorescence polarization. inhibition, % at 5.9 µM. 0.38% of 320,000 active;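 active = inhibition above the screen-wide mean plus 3 SD, limit set per campaign, cut at about 26% in these data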;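 also: 0% = LYPLA2 with DMSO and 100% = wells lacking LYPLA2 enzyme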
PAD4 FP inh: inhibitors of human PAD4 | Q9UM07 | recombinant PAD4, RCA probe fluorescence polarization | inhibition, % at 6.36 µM | 0.41% of 330,000 active | AID 485272;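 active = percent inhibition above a cutoff equal to the mean of all tested compounds plus 3 SD, cut at about 15% in these data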;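 also: 0% = PAD4 with RCA probe and DMSO and 100% = probe without PAD4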
Fam108b inh conf: confirmation of mouse Fam108b serine hydrolase inhibitors; shares compounds with Fam108B inh; recombinant Fam108b, FP-Rh probe fluorescence polarization; inhibition, % at 9.51 µM; 44% of 930 active; AID 1978;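 active = inhibition above a limit from the primary screen, the mean over all compounds plus 3 SD, cut at about 19% in these data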;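 also: 0% = median of active Fam108b wells and 100% = catalytically dead S170A mutant; inhibitors free the probe so polarization falls as inhibition rises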
Fam108b ABPP HTS: mouse ABHD17B inhibition; shares compounds with Fam108B inh; recombinant Fam108b, gel-based ABPP, fluorophosphonate probe; inhibition, % at 20 µM; 44% of 260 active; AID 588649; in the data active = inhibition above about 40%
Starred values were filed as active, the others as inactive; nt = no result given.

SMILES | Fam108B inh | PME-1 primary | GSTO1 counter | LYPLA1 inh | LYPLA2 counter | PAD4 FP inh | Fam108b inh conf | others
COc1ccc(-c2nc3scc(-c4ccc(OC)c(OC)c4)c3c(=O)o2)cc1 | -1 | 20 | 0 | 0 | 7 | 9 | nt
NC(=O)C1CCN(c2c([N+](=O)[O-])cc(C(F)(F)F)cc2[N+](=O)[O-])CC1 | -1 | 2 | -8 | 3 | -1 | -2 | nt
CC(=O)Oc1cc2c3c(c1)/C(=C1/SC(=S)NC1=O)C(=O)N3C(C)(C)C=C2C | 19* | 25 | 18 | 7 | 9 | 0 | 22*
O=C(N=Nc1c(O)n(Cc2ccccc2)c2ccccc12)c1ccc(O)cc1 | 0 | 3 | 3 | -7 | 3 | -3 | nt
COc1ccc(C2C3=C(CCCC3=O)NC3=C2C(=O)c2ccccc23)cc1 (centres undefined) | 20* | 10 | 2 | 0 | 4 | -3 | 26*
Cc1ccc(NS(=O)(=O)c2cc([N+](=O)[O-])ccc2NNC(=S)Nc2cccc(Cl)c2)c(C)c1 | 30* | 25 | -60 | -14 | 7 | -1 | 18
COc1ccc(Nc2nc(-c3cccs3)nc3ccccc23)cc1 | 28* | 18 | -16 | -2 | 0 | -1 | -11
Cc1cc2ccccc2nc1SCC(=O)N1CCCC1 | 2 | -1 | -12 | -3 | -5 | 3 | nt
CCCCOc1ccc(-c2nnn(CC(=O)NCCc3c[nH]c4ccccc34)n2)cc1 | -3 | -7 | -4 | -4 | 9 | -3 | nt
O=C1CCCC(=O)N1c1ccc(N2CCN(c3ccccc3)CC2)c([N+](=O)[O-])c1 | 2 | 3 | -3 | 1 | 6 | 5 | nt
COc1ccc(O)c(/C=N/NC(=S)Nc2cccc(S(=O)(=O)N(C)C)c2)c1 | 37* | 53* | -20 | -4 | 2 | -1 | -8
COc1ccc(-c2cc(-c3c(O)c(OC)c4occc4c3OC)[nH]n2)cc1OC | 23* | 31* | 10 | -9 | 1 | -8 | 1
CCCC#CCN1CCN(C23CC4CC(CC(C4)C2)C3)CC1 | 18* | 4 | 1 | 1 | 3 | 0 | 0
O=C(CSc1ccc(-c2ccco2)nn1)NCc1ccccc1Cl | 22* | 17 | 5 | 6 | 11 | 12 | 6
O=C1C(Nc2ccccc2)=CC(=NS(=O)(=O)c2cccs2)c2ccccc21 | nt | nt | nt | nt | nt | nt | nt | Fam108b ABPP HTS=0
O=C(O)c1ccc(N/N=C/C2=C(N3CCOCC3)C(=C\c3ccccc3)/CC2)cc1 | 19* | 4 | 27 | -3 | 4 | 4 | 22*
Brc1csc(C=NNc2nc3ccccc3s2)c1 | nt | nt | nt | nt | nt | nt | nt | Fam108b ABPP HTS=70*
Oc1ccc(C2Nc3cccc4cccc(c34)N2)c(O)c1 | 67* | 64* | 3 | 3 | 18 | -4 | 45* | Fam108b ABPP HTS=65*
Cc1ccc2[nH]c3ccccc3c(=O)c2c1 | -2 | 7 | -5 | 1 | 4 | 2 | nt
O=C(N/C(=C\c1ccccc1)C(=O)N1CCOCC1)c1ccco1 | 42* | -12 | 4 | -6 | -4 | 3 | 0
COc1ccc(OC)c(S(=O)(=O)Nc2cccc3c(O)cccc23)c1 | 4 | 0 | 31 | -5 | -9 | -6 | nt
O=C(NCCc1ccc(Cl)cc1)C1CCCN1C(=O)Nc1ccc(F)cc1 (centres undefined) | 1 | 9 | -1 | -1 | -7 | 0 | nt
NC(=O)COC(=O)CC1CC2CCC1C2 (centres undefined) | -3 | -8 | 4 | -2 | -5 | 5 | nt
O=C(Nc1cccc(Cl)c1)Nc1sccc1-c1nc2ccccc2s1 | 27* | 3 | -50 | -22 | -30 | -21 | 20*
O=C(O)CC(C(=O)O)N1C(=O)/C(=C/C=C/c2ccco2)SC1=S (centres undefined) | 34* | -34 | 37* | -4 | -10 | -4 | 4

Screens (PubChem BioAssay)
